Rows were chosen to be rich in hits. Some 19% of all compounds tested hit in one or more screens of this group.
TDP1 inh = blocks human tyrosyl-DNA phosphodiesterase 1; AID 485290; recombinant TDP1, AlphaScreen DNA substrate cleavage; Q9NUW8; Potency, µM (doses to about 130 µM), hits mostly inhibitors; actives 0.28% (n = 350,000); also: nearly all actives have a fitted effect of over 40% in size
Target sequence (Q9NUW8 whole entry, looked up): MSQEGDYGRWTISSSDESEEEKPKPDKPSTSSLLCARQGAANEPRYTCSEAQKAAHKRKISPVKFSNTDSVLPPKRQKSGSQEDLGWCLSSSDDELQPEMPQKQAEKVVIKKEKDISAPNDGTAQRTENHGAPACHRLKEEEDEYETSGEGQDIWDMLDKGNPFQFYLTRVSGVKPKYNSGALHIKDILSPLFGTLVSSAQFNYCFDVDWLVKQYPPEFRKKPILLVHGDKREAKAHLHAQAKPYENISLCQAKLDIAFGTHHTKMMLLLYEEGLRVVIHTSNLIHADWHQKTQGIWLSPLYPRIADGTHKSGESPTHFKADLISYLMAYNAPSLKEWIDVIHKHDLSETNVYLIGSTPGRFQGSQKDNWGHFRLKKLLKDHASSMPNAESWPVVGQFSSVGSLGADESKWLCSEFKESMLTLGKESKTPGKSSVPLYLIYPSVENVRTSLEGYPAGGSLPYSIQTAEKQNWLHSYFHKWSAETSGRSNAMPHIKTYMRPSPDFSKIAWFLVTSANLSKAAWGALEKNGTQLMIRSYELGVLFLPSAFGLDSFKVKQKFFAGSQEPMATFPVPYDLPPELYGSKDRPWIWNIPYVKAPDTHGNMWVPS
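Recombinant E. coli-expressed Tdp1 (1 nM) preincubated with compound 15 min at RT, then 5'-biotin/3'-phosphotyrosine-FITC DNA substrate (15 nM) added for 5 min. AlphaScreen beads (10 ug/ml) added, 10 min RT; tyrosine-FITC cleavage read as signal loss.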
DT40 TDP1 no CPT = qHTS for Inhibitors of human tyrosyl-DNA phosphodiesterase 1 (TDP1): qHTS in cells in absence of CPT. actives 15% (n = 420,000). DT40 Tdp1-/- hTDP1 cells, no CPT, ATP luminescence, 48 h. Potency, µM (highest dose often 46.2 µM), actives largely listed as inhibitors; also: nearly all actives have a fitted effect of over 55% in size
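Stably hTDP1-transfected Tdp1-null chicken DT40 cells were treated with library compounds minus camptothecin and grown for at least 48 hr at 37 °C, after which cellular ATP was quantified by luminescence.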
IL1B secr inh = inflammasome signaling inhibition, IL-1 beta readout; THP-1 LPS/ATP IL-1B secretion, AlphaLISA, 16 h; stronger effect = lower value; activity change, % at 57.5 µM; actives 4.7% (n = 360,000); AID 743279; in the data active = activity change below about -50%; inconclusive = mostly about -30% to -49%
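Secreted IL-1B measured by AlphaLISA bead assay after 16 h compound exposure of THP-1 cells; compounds (final up to 57.5 uM) added 1 h before LPS (250 ng/mL) and ATP (1.25 mM) stimulation; lower signal means less secretion.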
HepG2 viability = HepG2 cytotoxicity, counter-screen for TGF-b inhibitors | HepG2 CAGA-GFP viability, ATP luminescence, 18 h | AID 588856 | actives 0.76% (n = 410,000) | Potency, µM (titrated, usually from 46.1 µM), most hits filed as cytotoxic
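CellTiter-Glo luminescence gave cytotoxicity after 18 hours at 37 degrees C. The cells were HepG2 CAGA-GFP in 1% FBS DMEM, stimulated with 500 pg/mL TGF-beta after compound addition. %Activity was normalised to no-cell wells (complete cell-killing) and DMSO (no toxicity), and curves were fitted and classified.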
DT40 TDP1 CPT = DT40-hTDP1 cell growth loss with CPT; actives 12% (n = 420,000); chicken DT40 Tdp1-/-;hTDP1 cells + 20 nM CPT, ATP luminescence, 48 h; Potency, µM (titrated, usually from 46.2 µM), hits mostly inhibitors; also: nearly all actives have a fitted effect of over 55% in size
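Chicken DT40 Tdp1-/- cells complemented with human TDP1, 400 cells/well, exposed to compounds plus 20 nM camptothecin for at least 48 h at 37 C; viability read as ATP content by CellTiter-Glo luminescence.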
TGFb SMAD3 inh = blocks TGF-b signaling; HepG2 CAGA-GFP TGF-b/SMAD3 reporter, GFP fluorescence, 18 h; TGF-beta stimulated, 500 pg/mL final; Potency, µM (highest dose often 46.1 µM), most hits filed as inhibitors; actives 1.2% (n = 410,000); AID 588855; also: nearly all actives have a fitted effect of over 65% in size
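Cell-based qHTS in HEPG2 carrying a CAGA-GFP Smad reporter; compounds added before 500 pg/mL final TGF-beta, 18 h incubation at 37 degrees C, GFP fluorescence quantified per cell by imaging cytometry.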
Hits are given with their value; i = inactive; ? = inconclusive; nt = not tested or not shown; [ ] = remark or other dose. Unless noted, calls follow the shape of the dose curve; as a rule, active = well fitted curve in the direction sought with a large enough effect; inconclusive = small, poorly fitted or top-dose-only effect, or another doubt; inactive = no such curve, though single readings can be large; an effect the other way counts as inactive or inconclusive.

SMILES	TDP1 inh	DT40 TDP1 no CPT	IL1B secr inh	HepG2 viability	DT40 TDP1 CPT	TGFb SMAD3 inh
CCCCCC(=O)Nc1cccc(C2=NOC3(C2)C[C@@H](C(N)=O)N(C(=O)c2cc([N+](=O)[O-])cc([N+](=O)[O-])c2C)C3)c1 (some centres undefined)	i	?	i	i	?	?
CCN1CCN(S(=O)(=O)c2ccc(Cl)c(C(=O)N(C)Cc3ccc(F)cc3)c2)CC1	i	?	i	i	i	i
CCOC(=O)/C(C(N)=NCC(C)C)=C(/O)c1ccccc1	i	?	-81.0	i	i	i
Cc1ccc(Nc2nc(N)nc(N)c2S(=O)(=O)c2ccccc2)cc1	i	nt	nt	i	nt	i
Cc1cccc(NC(=O)CN2C(=O)S/C(=C\c3cccn3-c3cccc(C(=O)O)c3)C2=O)c1	nt	i	i	i	i	i
CCCN1CCN(CCCNC(=S)Nc2ccc3nc(N4CCN(CC)CC4)cc(C)c3c2)CC1	i	?	i	i	?	i
N=c1c2c(n(Cc3ccc(F)cc3)c3c1CCC3)CCCC2	i	1µM	i	i	0.82µM	i
Cc1cc(O)c(Oc2cc(C)cc(O)c2O)c(O)c1	i	5.17µM	i	i	4.61µM	?
CCCN(CC(=O)Nc1ccccc1C)C(=O)c1ccc(C)c(S(=O)(=O)N2CCCCC2)c1	i	i	i	i	i	i
CN(C)c1nc(OCCNC(=O)Nc2ccc(Cl)cc2)nc(N(C)C)n1	i	i	i	i	i	i
CCc1ccc(Cn2c(CNS(=O)(=O)c3ccc(Cl)s3)nc3cccnc32)cc1	i	16µM	nt	i	16µM	?
CCOC(=O)C1(Cc2cccc(OC)c2)CCN(Cc2ccccc2)CC1	nt	?	i	i	?	i
CC(CCn1cccn1)NC(=O)CCc1nnc(C2CCCCC2)o1 (centres undefined)	i	i	i	i	i	i
COc1ccc(NC(=O)c2ccc(Cl)nc2)cc1S(=O)(=O)N1CCCCC1	i	?	i	i	?	?
CCCC(=O)Nc1cc(C(=O)NCc2ccccc2)ccc1S(=O)(=O)c1ccc(Cl)cc1	i	21µM	nt	i	21µM	i
COC(=O)NC(c1ccccc1)C1(C(=O)OC)C(=O)Cc2ccccc21 (centres undefined)	i	nt	nt	nt	nt	nt
CCCCC1=CC2=C(c3ccco3)C(=O)C(C)(OC(=O)c3ccc(OC)cc3)C(=O)C2=CN1CCc1ccccn1 (centres undefined)	i[12.3 µM]	9.2µM	i	i	5.8µM	?
c1ccc2c(c1)OCC(c1csc3ncnc(N4CCCC4)c13)O2 (centres undefined)	i	10µM	i	i	15µM	?
CCCN1C(=O)/C(=C2\SC(N3CCCCC3)=NC2=O)c2ccccc21	i	18µM	-55	i	?	i
COc1ccc(OC)c(CNCc2c(C(=O)O)n(Cc3cccc(F)c3)c3cc(OC)ccc23)c1	i	21µM	nt	i	?	i
CC(C)OCCCNc1nc(-c2ccccc2)nc2ccccc12	i	15µM	i	i	?	?
O=C(NCc1ccccc1)C(c1ccncc1)n1c(=O)c(-c2cc3ccccc3[nH]2)nc2ccccc21 (centres undefined)	nt	?	i	nt	?	nt
COc1cc(OC)c(Nc2nc3ccc(C(=O)c4ccccc4)cc3n3c(C)nnc23)cc1Cl	i	i	nt	i	i	i
CCCCNC(=O)C1C(c2ccc(OC)cc2)=Nc2ccccc2N1C(=O)c1ccncc1 (centres undefined)	nt	21µM	i	nt	23µM	nt
Cc1cc(C)cc(OCc2ccc(C(=O)Nc3ccccc3F)o2)c1	i	?	nt	i	i	i
SMILES	TDP1 inh	DT40 TDP1 no CPT	IL1B secr inh	HepG2 viability	DT40 TDP1 CPT	TGFb SMAD3 inh
Cn1c(-c2ccccc2)cc2onc(-c3ccccc3)c2c1=O	i	21µM	i	i	15µM	i
COc1ccc(OC)c(Nc2nc(N)nc(-c3cc4ccccc4o3)n2)c1	i	18.4µM	i	i	?	?
Cc1cc(C(=O)Nc2ccon2)ccc1[N+](=O)[O-]	nt	i	i	i	i	i
Cc1ccccc1Oc1nnc(-c2cccs2)c2ccccc12	i	?	i	i	?	?
CCOC(=O)N1CCN(C(=O)CCCn2nc(C)c3sc4ccccc4c3c2=O)CC1	i	26µM	?	i	?	i
COc1ccc(-c2oc3ccc(-c4cc(OC)c(OC)c(OC)c4)cc3c2C#Cc2ccccn2)cc1	i	?	i	i	18µM	i

Bioassay records (PubChem)
